Consider 40 molecules from PubChem BioAssay (NCI).

About 83,000 compounds went through this panel and 20% of them were active in at least one assay; those are over-represented in the sample as a whole.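 Growth was measured after 48 h exposure to one concentration of compound in 96-well plates. Values under 10 count as active.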 Calls of active or inactive are those of the source.

The subject of this assay is TK-10 renal. In words: NCI-60 one-dose screen, 48 h (100 = growth as untreated, 0 = no growth, -100 = all killed). The settings on record: 10 µM unless noted. Here is the method: Growth inhibition of the TK-10 human tumor cell line is measured as a screen for anti-cancer activity. Cells are grown in 96 well plates and exposed to the test compound for 48 hours. Compounds are tested at a single concentration, which is 10^-5 M for most compounds. The reported endpoint is percent growth (GI% or GIPRCNT), where numbers from 0 - 100% represent growth inhibition, and numbers from -100% - 0 represent cell death. For example, a value of 40 represents 60% growth inhibition. A value of 0 means no net growth occurred over the course of the experiment. A value of -40 indicates 40% of cells at the beginning of the experiment died by the end of the experiment. A value of -100 means all cells are dead at the end of the experiment.
NCI-60 Human Tumor Cell Lines Screen was performed using the standard one-dose NCI protocol, which is described in more detail at https://dtp.cancer.gov/discovery_development/nci-60/default.htm.
Compounds with GIPRCNT values below 10 were considered active. Activity score was based on GIPRCNT using the following formula: […]
Score is 0 for GIPRCNT values of 100 or above, 50 for GIPRCNT values of 0, and 100 for GIPRCNT values of -100.
For `O=C(c1ccc(O)cc1)[C@@H]1[C@@H]2CCCN2[C@@]2(C(=O)N(C(=O)c3ccc(F)cc3)c3ccccc32)[C@H]1c1ccc(F)cc1`, the growth was 143% (inactive). To `COc1ccc(N2C(=O)c3cc(OC)c(OC)cc3NC2SCc2ccccc2)cc1` (stereo not given) belongs 129% (inactive); to `COC(=O)c1c(C(=O)OC)c2n(CC(=O)Nc3cccc4cccnc34)c3ccccc3n2c1C(=O)c1ccc(C)cc1`, 108% (inactive). Consider `COc1cc(-c2nc(SCc3ccc(C)cc3)[nH]c(=O)c2C#N)ccc1OCc1ccccc1`, for which the growth is 101% (inactive). To `COc1cc2cc(Oc3ccc(NC(=O)Nc4cccc(C(F)(F)F)c4)cc3)c(C)nc2cc1OCCN(C)C` belongs 110% (inactive); to `O=S(=O)(Nc1cc(Cl)c(F)c(Cl)c1)c1ccc(-c2cnc(C3CC3)o2)cc1`, 72.5% (inactive). To `CC(=O)Nc1ccc(NC(=O)Nc2cccc(-c3nc(-c4ccc(NC(=O)c5cccnc5)cc4Cl)no3)c2)cc1C(F)(F)F` belongs -31.7% (active).

On to `CC[C@H](C)[C@H]1NC(=O)[C@@H]([C@H](O)C(C)C)NC(=O)[C@@H](C)N(C)C(=O)[C@H](C)N(C)C(=O)[C@H](CC(C)C)NC(=O)[C@H](CC(C)C)N(C)C(=O)[C@H](C)N(C)C1=O`, for which the growth was 1.97% (active). Then `O=C1Nc2cc(OC(F)(F)F)ccc2Oc2ccc(-c3ccnc(N4CCNCC4)c3)cc21`, with 27.8% (inactive). Then `Cc1nn(-c2ccc(Br)cc2)c2nc(CCl)[nH]c(=O)c12`, with 111% (inactive); and `Cc1ccc(/C=C/c2nn3c(-c4ccco4)nnc3s2)cc1`, with 87.9% (inactive). Then `O=C(CN1CCN(c2cc(=O)n(-c3ccccc3)c3ccccc23)CC1)Nc1ccc([N+](=O)[O-])cc1`, with 93.3% (inactive). On to `COc1ccc2c(C3=C(c4cn(C)c5ccccc45)C(=O)NC3=O)coc2c1`, for which the growth was 79.4% (inactive). For `CSc1nccc(-c2c(-c3ccc(F)c(OCc4ccc(F)cc4)c3)nc3sccn23)n1`, the growth was 70% (inactive). `CCCCCCNC(=O)Oc1ccc(/C(=C(/C)c2ccccc2)c2ccc(OCCN(C)C)cc2)cc1`: the growth is 83% (inactive). Then `C#C[C@]1(O)CC[C@H]2[C@@H]3CC=C4c5sc(Nc6cc(Cl)ccn6)nc5CC[C@]4(C)[C@H]3CC[C@@]21C`, with 35.4% (inactive); and `CCN1C(=O)N(CC)C2SC(N/N=C/c3ccccc3)=NC21` (stereo not given), with 81.3% (inactive).

As for `Cc1ccc(Nc2ncnc3c2c(C)nn3-c2ccc([N+](=O)[O-])cc2)cc1`, the growth was 97.9% (inactive). Take `O=S(=O)(Nc1ccc2c(c1)OC(F)(F)O2)c1ccc(-c2cnc(C3CC3)o2)cc1`: the growth is 84.3% (inactive). Then `O=C(Nc1ccc(F)cc1)c1cc(-c2ccc(F)cc2F)ccc1O`, with 13.1% (inactive); and `NC(=O)c1c(NC(=O)c2cccc(OC(F)(F)F)c2)sc2c1CCC(=O)C2`, with 73.3% (inactive); and `CCOC(=O)c1nn(-c2ccccc2)c(=O)c2c(N)c(C#N)c(-c3cccs3)cc12`, with 115% (inactive). To `COc1cc2cc(Oc3ccc(NC(=O)c4cccc(C(F)(F)F)c4)cc3)c(C)nc2cc1OCCN(C)C` belongs 98% (inactive). To `CCCCCCNC(=O)Oc1ccc(/C(=C(\C)c2ccc(OC)cc2)c2ccc(OCCN(C)C)cc2)cc1` belongs 107% (inactive); to `CC[C@]12C=CCN3CC[C@]4(C(=C(C(=O)OC)C1)Nc1cc5c(cc14)[C@@H]1[C@H](O5)[C@@H](O)[C@@]4(CC)CC(C(=O)OC)=C5Nc6cc(OC)ccc6[C@@]56CCN1[C@@H]46)[C@@H]32`, 14.1% (inactive). In the case of `Cc1ccc(NC(=O)c2ccc(CN3CCN(C)CC3)c(I)c2)cc1Oc1ccc(-c2[nH]nc3ncnc(N)c23)cc1`, the growth is 114% (inactive). To `CSc1ccc(/C(=N/N=C(N)N)c2ccccc2)cc1` belongs 63.9% (inactive); to `COc1ccc(CN2C(=O)/C(=C/c3nc(CO)cs3)SC2=S)cc1`, 65.6% (inactive). Then `Cn1cc(-c2nn3cc(-c4cccnc4)nc3s2)c2ccccc21`, with 80.5% (inactive). To `CCOC(=O)c1c(NC(=O)c2ccc(C(C)(C)C)cc2)sc2cc(OCCN3CCCCC3)ccc12` belongs 112% (inactive); to `COc1cc2c3c(n(CCCNC4CCCC4)c(=O)c2cc1OC)-c1cc2c(cc1C3=O)OCO2`, -97% (active); to `O=C1c2c(c3c4cc(Br)ccc4[nH]c3c3ccc4ccccc4c23)C(=O)N1CCN1CCNCC1`, 148% (inactive). As for `COc1ccc([C@H]2[C@H](O)C(=O)N2c2cc(OC)c(OC)c(OC)c2)cc1O`, the growth is 81.1% (inactive). To `Cc1ccc(/C=C/CC(=O)Nc2ccc(C(=O)Nc3ccc(F)cc3N)nc2)cn1` belongs 6.58% (active). To `Cn1cc(-c2nn3cc(-c4cccnc4)nc3s2)c2cc(F)ccc21` belongs 129% (inactive); to `C/C(=N\NC(=S)Nc1ccc(Br)cc1)c1cc2ccccc2oc1=O`, 42.4% (inactive).

`CCN1C(=O)N(CC)C2SC(N/N=C/c3ccc(F)cc3)=NC21` (stereo not given): the growth is 88.3% (inactive). For `COc1ccccc1N1CCN(C2=NN=C(c3cccc(Cl)c3)c3ccccc3C2)CC1`, the growth was 27.8% (inactive). To `CS(=O)c1nccc(-c2c(-c3ccc(F)c(OCc4ccccc4)c3)nc3sccn23)n1` (stereo not given) belongs 106% (inactive); to `C#CCOc1ccc(C(Nc2ccc(Cl)cc2)c2nnnn2C2CCCCC2)cc1` (stereo not given), 95% (inactive).
